Experimental data as given in PubChem BioAssay (NCATS).
Active and inactive are the calls of the source. Calls follow the shape of the dose curve; as a rule, active = well fitted inhibition curve with a large enough effect; inconclusive = small, poorly fitted or top-dose-only effect; inactive = flat fitted curve, though single readings scatter.

Biological target: Luciferin 4-monooxygenase (Photinus pyralis) (UniProt P08659)
Experiment: Primary firefly luciferase (FLuc) qHTS assay for identification of artifact compounds. (AID 1845220); also: nearly all actives have a fitted effect of over 60% in size
Conditions: purified firefly luciferase, luminescence, 5 min; series mostly up to 54.1 µM
Procedure, shortened: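 Titrated compounds were incubated 15 min at RT, protected from light, with luciferin and ATP at 10 uM; reaction started with 10 nM FLuc, luminescence imaged at 5 min, and concentration-response fitted by Hill equation.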

SMILES | outcome
CC(=O)O[C@]1(C(C)=O)CC[C@H]2[C@@H]3C[C@H](C)C4=CC(=O)CC[C@]4(C)[C@H]3CC[C@@]21C | inactive
CN1C(CCl)Nc2cc(Cl)c(S(N)(=O)=O)cc2S1(=O)=O (configuration not stated) | inactive
Cc1ccc(Nc2c(F)cccc2Cl)c(CC(=O)O)c1 | inactive
Cc1cc2c(cc1CC(=O)c1sccc1S(=O)(=O)Nc1onc(C)c1Cl)OCO2 | inactive
CN(C)CCCOc1nn(Cc2ccccc2)c2ccccc12 | inactive
Nc1ccn([C@@H]2O[C@H](CO)[C@@H](O)C2(F)F)c(=O)n1 | inactive
CCCCS(=O)(=O)N[C@@H](Cc1ccc(OCCCCC2CCNCC2)cc1)C(=O)O | inactive
COC(=O)C1=C(C)NC(C)=C(C(=O)O[C@@H]2CCCN(Cc3ccccc3)C2)[C@@H]1c1cccc([N+](=O)[O-])c1 | inactive
COc1ccc(CN2CCN(C(c3ccc(F)cc3)c3ccc(F)cc3)CC2)c(OC)c1OC | inactive
Cc1nc2n(c(=O)c1CCN1CCC(c3noc4cc(F)ccc34)CC1)CCC[C@H]2O | inactive
CC(=O)OCC(=O)[C@@]1(O)CC[C@H]2[C@@H]3CCC4=CC(=O)C=C[C@]4(C)[C@H]3[C@@H](O)C[C@@]21C | inactive
CN1CCN(C(c2ccccc2)c2ccccc2)CC1 | inactive
